Calls of active or inactive are those of the source. How the calls were made is not given here.
Biological target: Estrogen receptor (Homo sapiens) (UniProt P03372)
Test: displacement of fluorescent estrogen from ERalpha – cell-based, Cos7 ERalpha-GFP, flow cytometry, primary screen (AID 1211);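 further: 0% = DMSO vehicle wells and 100% = no E2-Alexa633 signal left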
Conditions: fluorescent ligand competition, stronger effect = higher value

Chain of Estrogen receptor (Homo sapiens) (P03372 whole entry, looked up): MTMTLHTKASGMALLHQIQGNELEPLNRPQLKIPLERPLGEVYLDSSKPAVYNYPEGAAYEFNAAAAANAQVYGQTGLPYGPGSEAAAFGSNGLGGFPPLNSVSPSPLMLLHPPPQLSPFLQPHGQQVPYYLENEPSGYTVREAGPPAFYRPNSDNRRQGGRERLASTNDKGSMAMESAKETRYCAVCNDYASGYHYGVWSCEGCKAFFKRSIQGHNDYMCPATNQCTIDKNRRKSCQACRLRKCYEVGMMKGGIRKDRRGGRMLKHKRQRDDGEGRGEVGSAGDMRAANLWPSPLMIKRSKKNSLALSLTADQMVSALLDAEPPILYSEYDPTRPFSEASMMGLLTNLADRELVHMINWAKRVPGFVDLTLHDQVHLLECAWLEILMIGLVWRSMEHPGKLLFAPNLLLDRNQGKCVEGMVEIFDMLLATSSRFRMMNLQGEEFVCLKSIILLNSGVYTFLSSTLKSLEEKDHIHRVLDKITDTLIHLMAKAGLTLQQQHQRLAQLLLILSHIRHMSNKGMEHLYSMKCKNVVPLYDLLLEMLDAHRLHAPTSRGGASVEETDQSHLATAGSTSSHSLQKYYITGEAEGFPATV

Structure (SMILES)	inhibition of ligand binding (at 10 µM)	inhibition of ligand binding (binding inhibition, at 0.1 µM) [%]
CC(=O)c1ccc(NCC(=O)N2CCN(c3ccccc3)CC2)cc1	58% (inactive)	18
Clc1ccc(Sc2cc(N3CCOCC3)nc(-c3ccccc3)n2)cc1	41% (inactive)	25
O=c1oc2ccccc2cc1-c1ccc(O)cc1	60% (inactive)	24
O=Cc1cn(-c2ccccc2)nc1-c1cc2c(ccc3ccccc32)oc1=O	40% (inactive)	55
O=C1c2ccccc2NC(c2ccc(O)cc2)N1/N=C/c1ccc(O)cc1 (centres undefined)	32% (inactive)	65
O=C1c2ccccc2C(=O)N1/N=C/c1ccc(O)c(O)c1	32% (inactive)	23
O=C(CNc1ccccc1)N/N=C/c1cn(-c2ccccc2)nc1-c1ccccc1	28% (inactive)	52
FC(F)(F)c1ccc2c(c1)C1C=CCC1C(c1ccncc1)N2 (centres undefined)	61% (inactive)	27
c1coc(-c2nn3c(-c4ccco4)nnc3s2)c1	15% (inactive)	15
CCCC1=NN2C(=N)/C(=C\c3ccc(SCc4ccco4)o3)C(=O)N=C2S1	14% (inactive)	26
CCC(Sc1ncnc2sc(C)c(C)c12)C(=O)OC (centres undefined)	38% (inactive)	30
Cc1ccnc(NS(=O)(=O)c2ccc(NC(=O)Cc3cccs3)cc2)n1	31% (inactive)	63
O=C(c1cccs1)N1N=C(c2ccc(O)cc2)CC1c1ccccc1 (centres undefined)	58% (inactive)	17
CCn1c(SCC(=O)N2CCOCC2)nc2oc3c(Cl)cc(Cl)cc3c(=O)c2c1=O	22% (inactive)	5
O=C(OC1CCCCC1)c1ccc2c(c1)C1C=CCC1C(C(=O)O)N2 (centres undefined)	42% (inactive)	14
CCOC(=O)Cn1cnc2sc3c(c2c1=O)CCC3	23% (inactive)	13

Structure (SMILES)	inhibition of ligand binding (at 10 µM)	inhibition of ligand binding (binding inhibition, at 0.1 µM) [%]
Oc1ccc(/C=N/n2c(-c3ccco3)csc2=Nc2cccnc2)c(O)c1	49% (inactive)	21
COCCOC(=O)c1[nH]c2c(c1C)C(=O)CC(c1ccco1)C2 (centres undefined)	2% (inactive)	8
C/C(N)=C(/C#N)C(=O)CSc1nnc(-c2ccc(OC(F)F)cc2)o1	20% (inactive)	24
COc1cc(C2Nc3c(F)cccc3C3C=CCC32)cc(Br)c1OC (centres undefined)	10% (inactive)	20
CN(C)C(=O)c1ccc2c(c1)C1C3CCC(C3)C1C(c1ccccc1)N2 (centres undefined)	0% (inactive)	24
Cc1noc(C)c1COC(=O)c1cc2c3ccccc3n(C)c2s1	41% (inactive)	33
O=C(O)C1Nc2c(C(=O)N3CCOCC3)cccc2C2C=CCC12 (centres undefined)	28% (inactive)	15
O=C(Nc1nccs1)c1ccc2nccnc2c1	33% (inactive)	24
CCc1cccc2c(C(=O)Cn3nnc(-c4ccc(OC)c(OC)c4)n3)c[nH]c12	10% (inactive)	24
CCO/C([O-])=N/c1c[n+](N2CCOCC2)no1	0% (inactive)	12
COc1cccc2cc3c(=O)n(-c4ccccc4)nc-3oc12	47% (inactive)	23
COCc1cc(=O)n2c(-c3ccc(C)cc3)n[nH]c2n1	40% (inactive)	62
O=C(Nc1ccc2nn(-c3ccccc3)nc2c1)c1ccc2c(c1)OCO2	15% (inactive)	44
CCOc1cc(C2CC(=O)c3c(ccc4ccccc34)N2)ccc1O (centres undefined)	32% (inactive)	23
Cc1nnc(SCC(=O)NC(=O)NCc2ccco2)n1Cc1ccccc1	8% (inactive)	12
COc1ccc2cc3c(N)nn(C(=O)Cc4ccc(Cl)cc4)c3nc2c1	18% (inactive)	16

Reference: PubChem BioAssay AID1211 (NMMLSC, 2008)
